Measurements taken from PubChem BioAssay (EPA / NIEHS).
Active and inactive are the calls of the source. Rule for the calls: active = hit-call score of the fitted dose curve at least 0.9, where 1 is the maximum; inactive = score below 0.9.

Assays:
[1] = target: Bile acid receptor (Homo sapiens) (UniProt Q96RI1); experiment: ATG_IR1_CIS: Attagene CIS-FACTORIAL HepG2 Assay for human Nuclear Receptor Subfamily 1 Group H Member 4 (NR1H4), IR1 submotif (AID 2282946); settings: IR1 reporter transcription, actives raise or lower the signal
In short: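 HepG2 cells transiently transfected with multiple cis-promoter-driven reporter units to measure endogenous transcription factor activity; 24 h exposure. Reporter mRNA read by RT-PCR, FAM labelling, HpaI digestion and capillary electrophoresis. Bidirectional fit versus DMSO.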

[2] = ATG_GRE_CIS: Attagene CIS-FACTORIAL HepG2 Assay for human Glucocorticoid Response Elements (GRE) (AID 2282947); settings: HepG2 GRE cis-reporter, Attagene multiplex mRNA; actives raise or lower the signal
In short: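 Endogenous transcription factor activity is read through cis-element reporter constructs transiently transfected into HepG2 cells. After 24 h treatment, labelled RT-PCR products are resolved by capillary electrophoresis; DMSO sets baseline for bidirectional curve fitting.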

[3] = ATG_ISRE_CIS: Attagene CIS-FACTORIAL HepG2 Assay for human Interferon Regulatory Factor 1 (IRF1) binding to an Interferon-Stimulated Response Element (ISRE) (AID 2282948); settings: HepG2 ISRE cis-reporter (Attagene), mRNA transcription readout; actives raise or lower the signal
In short: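 Quantitation relies on labelled RT-PCR fragments separated by capillary electrophoresis. Human HepG2 cells bearing cis-promoter reporter constructs were treated 24 h; DMSO served as baseline for bidirectional fitting.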

[4] = ATG_M_32_CIS: Attagene CIS-FACTORIAL HepG2 Assay for M32 Transcription Factor (Internal Marker) (AID 2282949); settings: HepG2 Attagene cis-factorial M32 reporter, mRNA; actives raise or lower the signal;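 note: background control marker of the multiplexed CIS panel rather than a real target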
In short: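 Internal background marker read-out: RT-PCR/capillary electrophoresis fluorescence of reporter transcripts from transiently transfected HepG2 cells after 24 h chemical exposure. Activity fitted bidirectionally relative to DMSO negative control.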

[5] = ATG_M_06_CIS: Attagene CIS-FACTORIAL HepG2 Assay for M06 Transcription Factor (Internal Marker) (AID 2282950); settings: HepG2 Attagene CIS-FACTORIAL M06 internal marker reporter; actives raise or lower the signal
In short: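 HepG2 cells transiently transfected with cis-regulated multiple reporter transcription units were exposed to chemical for 24 h; reporter mRNA was quantified by RT-PCR, 6-FAM primer labelling, HpaI digestion and capillary electrophoresis, fitted bidirectionally against DMSO.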

[6] = target: Hypoxia-inducible factor 1-alpha (Homo sapiens) (UniProt Q16665); experiment: ATG_HIF1a_CIS: Attagene CIS-FACTORIAL HepG2 Assay for human Hypoxia Inducible Factor 1 (HIF1A) (AID 2282951); settings: HepG2 Attagene cis-factorial HIF1a reporter transcription; actives raise or lower the signal
In short: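 Activity is fitted in both directions relative to DMSO. Reporter transcripts are read by RT-PCR, fluorescent primer extension and capillary electrophoresis after 24 h chemical treatment. The cells are HepG2 carrying transiently transfected cis-element-driven reporter units responding to endogenous factors.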

[7] = target: Hepatocyte nuclear factor 6 (Homo sapiens) (UniProt Q9UBC0); experiment: ATG_HNF6_CIS: Attagene CIS-FACTORIAL HepG2 Assay for human Hepatocyte Nuclear Factor 6 (HNF6) (AID 2282952); settings: HepG2 Attagene cis-factorial HNF6 reporter transcription; actives raise or lower the signal
In short: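 Multiplexed mRNA reporter assay in transfected HepG2; 24 h dosing; RT-PCR plus capillary electrophoresis fluorescence; DMSO-referenced bidirectional curve fitting.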

[8] = target: Heat shock factor protein 1 (Homo sapiens) (UniProt Q00613); experiment: ATG_HSE_CIS: Attagene CIS-FACTORIAL HepG2 Assay for human Heat Shock Transcription Factor 1 (HSE) (AID 2282953); settings: HepG2 HSE cis-reporter, Attagene RNA transcription; actives raise or lower the signal
In short: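 HepG2 cells transiently transfected with multiple reporter transcription units under cis-regulatory promoter control, measuring endogenous transcription factor activity. After 24 h chemical exposure, reporter mRNA quantified by RT-PCR, fluorescent labelling, HpaI digestion and capillary electrophoresis; bidirectional fit versus DMSO.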

[9] = ATG_MRE_CIS: Attagene CIS-FACTORIAL HepG2 Assay for human Metal Responsive Element (MRE) (AID 2282954); settings: HepG2 MRE cis-reporter transcription, Attagene multiplex; actives raise or lower the signal
In short: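 Fluorescent reporter fragments separated by capillary electrophoresis give mRNA induction for the MRE unit after 24 h treatment of transfected HepG2 cells. Endogenous transcription-factor activity is read; DMSO serves as negative control and baseline.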

[10] = ATG_PBREM_CIS: Attagene CIS-FACTORIAL HepG2 Assay for human Phenobarbital-responsive Enhancer Module (PBREM) (AID 2282955); settings: HepG2 PBREM cis-reporter, Attagene multiplexed transcription; actives raise or lower the signal
In short: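 Endogenous transcription factor activity was read from reporter transcripts in transiently transfected human HepG2 liver cells after 24 h dosing. RT-PCR products were fluorescently labelled, HpaI-cut and sized by capillary electrophoresis; activity fitted bidirectionally against DMSO baseline.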

[11] = target: Paired box protein Pax-6 (Homo sapiens) (UniProt P26367); experiment: ATG_Pax6_CIS: Attagene CIS-FACTORIAL HepG2 Assay for human Paired Box 6 (PAX6) (AID 2282956); settings: HepG2 CIS-FACTORIAL PAX6 reporter transcription, RNA readout; actives raise or lower the signal
In short: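 After twenty-four hours of chemical exposure, transfected HepG2 cells are harvested for RNA. Cis-promoter reporter transcripts are amplified, fluorescently labelled and sized by capillary electrophoresis, with gain and loss of signal scored against DMSO.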

[12] = ATG_PXRE_CIS: Attagene CIS-FACTORIAL HepG2 Assay for human Pregnane X Receptor Element (PXRE) (AID 2282957); settings: HepG2 Attagene CIS-FACTORIAL PXRE reporter, mRNA; actives raise or lower the signal
In short: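 Cells: HepG2, transiently transfected reporter units under cis promoter control. Exposure: 24 h. Detection: reporter mRNA via RT-PCR/CE fluorescence; bidirectional fitting, DMSO-referenced.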

[13] = ATG_PPRE_CIS: Attagene CIS-FACTORIAL HepG2 Assay for human Peroxisome Proliferator-activated Response Element (PPRE) (AID 2282958); settings: HepG2 PPRE cis-element reporter, Attagene transcription factor profiling; actives raise or lower the signal
In short: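 Endogenous PPRE-driven transcription is measured in HepG2 cells carrying transfected multi-reporter constructs. Reporter transcripts are quantified by RT-PCR, HpaI digestion and capillary electrophoresis 24 h after dosing. DMSO baseline, bidirectional fit.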

[14] = target: Transcription factor Sp1 (Homo sapiens) (UniProt P08047); experiment: ATG_Sp1_CIS: Attagene CIS-FACTORIAL HepG2 Assay for human Specificity Protein 1 (Sp1) (AID 2282961); settings: HepG2 Sp1 cis-reporter transcription, actives raise or lower the signal
In short: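 Read-out is reporter transcript level, measured by RT-PCR and fluorescent capillary electrophoresis after 24 h chemical treatment. System: transiently transfected HepG2 cells reporting endogenous transcription factor activity; gain or loss fitted against DMSO baseline.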

[15] = ATG_SREBP_CIS: Attagene CIS-FACTORIAL HepG2 Assay for human Sterol Regulatory Element Binding (SREBP) (AID 2282962); settings: HepG2 Attagene cis-factorial SREBP reporter, mRNA; actives raise or lower the signal
In short: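 Twenty-four hours after chemical dosing of transfected HepG2 cultures, reporter RNA was converted to cDNA, amplified, end-labelled with 6-FAM and resolved by capillary electrophoresis. Responses were fitted relative to DMSO.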

[16] = target: Signal transducer and activator of transcription 3 (Homo sapiens) (UniProt P40763); experiment: ATG_STAT3_CIS: Attagene CIS-FACTORIAL HepG2 Assay for human Signal Transducer and Activator of Transcription 3 (STAT3) (AID 2282963); settings: HepG2, Attagene cis-factorial STAT3 reporter transcription; actives raise or lower the signal
In short: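 Values derive from bidirectional fits relative to DMSO of reporter mRNA levels, measured by RT-PCR with capillary electrophoresis, in HepG2 cells carrying transiently transfected cis-regulated reporter units and exposed 24 h.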

[17] = ATG_TA_CIS: Attagene CIS-FACTORIAL HepG2 Assay for human TA Basal Promoter (AID 2282964); settings: HepG2 Attagene CIS-factorial TA basal promoter reporter; actives raise or lower the signal
In short: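 HepG2 cells transiently transfected with multiplexed cis-promoter reporter units, dosed 24 h. Reporter mRNA measured by RT-PCR, 6-FAM labelling, HpaI digestion and capillary electrophoresis; bidirectional fit versus DMSO baseline, serving as background control.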

[18] = ATG_TCF_b_cat_CIS: Attagene CIS-FACTORIAL HepG2 Assay for human T-Cell-Factor with beta-catenin (TCF/b-cat) (AID 2282965); settings: HepG2 TCF/beta-catenin cis-reporter transcription, actives raise or lower the signal
In short: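 HepG2 cells transiently transfected with cis-promoter-driven multiplexed reporter units; reporter mRNA measured 24 h after dosing by RT-PCR, FAM labelling, HpaI digestion and capillary electrophoresis. Bidirectional fitting relative to DMSO baseline.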

[19] = ATG_RORE_CIS: Attagene CIS-FACTORIAL HepG2 Assay for human RAR-related Orphan Receptor Element (RORE) (AID 2282959); settings: HepG2 Attagene cis-factorial RORE reporter, mRNA; actives raise or lower the signal
In short: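 RORE reporter transcripts reflecting endogenous factor activity were read after 24 h compound exposure of transfected HepG2 cells, using reverse transcription, PCR, fluorescent labelling and capillary electrophoresis sizing. Gain or loss fitted against DMSO.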

[20] = ATG_Sox_CIS: Attagene CIS-FACTORIAL HepG2 Assay for human SRY-box transcription factor (SOX) (AID 2282960); settings: HepG2 Attagene cis-factorial SOX reporter, mRNA; actives raise or lower the signal
In short: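 Reporter transcripts, measured by RT-PCR and capillary electrophoresis of labelled fragments, report endogenous SOX transcription factor activity. Transiently transfected human HepG2 cells receive chemical for 24 h; changes in either direction are fitted relative to DMSO.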

Measured: AC50

Chain of Hepatocyte nuclear factor 6 (Homo sapiens) (Q9UBC0 whole entry, looked up): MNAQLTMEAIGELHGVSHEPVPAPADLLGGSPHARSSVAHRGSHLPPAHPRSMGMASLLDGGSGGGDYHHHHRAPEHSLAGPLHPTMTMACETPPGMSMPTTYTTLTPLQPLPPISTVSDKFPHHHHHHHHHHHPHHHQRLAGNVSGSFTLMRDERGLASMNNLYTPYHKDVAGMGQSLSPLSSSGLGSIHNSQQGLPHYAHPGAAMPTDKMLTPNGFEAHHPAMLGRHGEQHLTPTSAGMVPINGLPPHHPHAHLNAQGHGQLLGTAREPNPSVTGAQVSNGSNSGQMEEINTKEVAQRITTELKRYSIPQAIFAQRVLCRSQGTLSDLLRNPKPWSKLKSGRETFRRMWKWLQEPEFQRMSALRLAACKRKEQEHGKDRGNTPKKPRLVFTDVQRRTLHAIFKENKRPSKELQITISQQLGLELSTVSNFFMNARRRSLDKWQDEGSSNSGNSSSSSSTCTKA
Chain of Bile acid receptor (Homo sapiens) (Q96RI1 whole entry, looked up): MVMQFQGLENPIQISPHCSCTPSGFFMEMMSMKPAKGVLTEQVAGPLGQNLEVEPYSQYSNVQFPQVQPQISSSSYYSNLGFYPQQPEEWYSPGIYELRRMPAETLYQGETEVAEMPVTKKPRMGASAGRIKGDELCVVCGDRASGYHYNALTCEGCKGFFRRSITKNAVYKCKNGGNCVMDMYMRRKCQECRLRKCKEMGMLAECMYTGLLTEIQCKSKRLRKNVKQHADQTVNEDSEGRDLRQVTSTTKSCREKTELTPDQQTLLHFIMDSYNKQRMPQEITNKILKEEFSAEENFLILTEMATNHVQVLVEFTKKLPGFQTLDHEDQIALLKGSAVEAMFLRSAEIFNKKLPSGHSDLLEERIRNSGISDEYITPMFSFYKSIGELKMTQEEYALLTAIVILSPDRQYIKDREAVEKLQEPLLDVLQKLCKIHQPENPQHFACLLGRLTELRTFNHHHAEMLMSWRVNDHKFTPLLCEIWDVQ
Chain of Heat shock factor protein 1 (Homo sapiens) (Q00613 whole entry, looked up): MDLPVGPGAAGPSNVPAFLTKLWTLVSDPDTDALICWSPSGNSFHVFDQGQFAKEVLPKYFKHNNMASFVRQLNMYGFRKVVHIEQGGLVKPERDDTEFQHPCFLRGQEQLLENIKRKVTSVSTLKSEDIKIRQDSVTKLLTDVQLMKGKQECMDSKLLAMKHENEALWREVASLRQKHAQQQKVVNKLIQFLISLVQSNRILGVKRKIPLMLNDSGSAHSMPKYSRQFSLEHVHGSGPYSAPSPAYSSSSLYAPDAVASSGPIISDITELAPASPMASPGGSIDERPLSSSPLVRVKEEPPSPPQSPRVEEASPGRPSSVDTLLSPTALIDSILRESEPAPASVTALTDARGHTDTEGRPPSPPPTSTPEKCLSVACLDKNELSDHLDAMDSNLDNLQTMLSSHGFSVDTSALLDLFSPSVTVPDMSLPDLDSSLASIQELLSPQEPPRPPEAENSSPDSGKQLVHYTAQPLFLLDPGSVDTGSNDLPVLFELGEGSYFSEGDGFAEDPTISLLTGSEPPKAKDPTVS
Chain of Transcription factor Sp1 (Homo sapiens) (P08047 whole entry, looked up): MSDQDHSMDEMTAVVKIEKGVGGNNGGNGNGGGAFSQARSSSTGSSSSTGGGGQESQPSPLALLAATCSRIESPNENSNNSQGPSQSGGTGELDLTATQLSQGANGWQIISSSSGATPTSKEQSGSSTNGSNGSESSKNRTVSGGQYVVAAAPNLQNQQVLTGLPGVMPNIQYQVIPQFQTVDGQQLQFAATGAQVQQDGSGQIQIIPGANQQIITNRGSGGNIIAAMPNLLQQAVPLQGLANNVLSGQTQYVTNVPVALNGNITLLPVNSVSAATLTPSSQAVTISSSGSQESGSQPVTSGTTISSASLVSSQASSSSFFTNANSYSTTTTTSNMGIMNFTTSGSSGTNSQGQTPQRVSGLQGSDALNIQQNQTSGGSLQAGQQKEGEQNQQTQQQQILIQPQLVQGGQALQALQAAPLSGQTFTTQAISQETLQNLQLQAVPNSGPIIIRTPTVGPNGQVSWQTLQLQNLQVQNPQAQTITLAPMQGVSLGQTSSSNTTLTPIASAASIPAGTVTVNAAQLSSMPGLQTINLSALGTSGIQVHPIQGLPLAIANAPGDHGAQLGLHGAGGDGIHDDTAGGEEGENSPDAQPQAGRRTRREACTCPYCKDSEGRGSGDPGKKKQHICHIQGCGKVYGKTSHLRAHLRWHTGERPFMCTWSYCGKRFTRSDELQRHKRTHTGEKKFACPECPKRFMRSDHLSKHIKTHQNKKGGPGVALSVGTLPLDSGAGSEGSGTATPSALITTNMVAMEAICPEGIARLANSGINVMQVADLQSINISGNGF
Chain of Signal transducer and activator of transcription 3 (Homo sapiens) (P40763 whole entry, looked up): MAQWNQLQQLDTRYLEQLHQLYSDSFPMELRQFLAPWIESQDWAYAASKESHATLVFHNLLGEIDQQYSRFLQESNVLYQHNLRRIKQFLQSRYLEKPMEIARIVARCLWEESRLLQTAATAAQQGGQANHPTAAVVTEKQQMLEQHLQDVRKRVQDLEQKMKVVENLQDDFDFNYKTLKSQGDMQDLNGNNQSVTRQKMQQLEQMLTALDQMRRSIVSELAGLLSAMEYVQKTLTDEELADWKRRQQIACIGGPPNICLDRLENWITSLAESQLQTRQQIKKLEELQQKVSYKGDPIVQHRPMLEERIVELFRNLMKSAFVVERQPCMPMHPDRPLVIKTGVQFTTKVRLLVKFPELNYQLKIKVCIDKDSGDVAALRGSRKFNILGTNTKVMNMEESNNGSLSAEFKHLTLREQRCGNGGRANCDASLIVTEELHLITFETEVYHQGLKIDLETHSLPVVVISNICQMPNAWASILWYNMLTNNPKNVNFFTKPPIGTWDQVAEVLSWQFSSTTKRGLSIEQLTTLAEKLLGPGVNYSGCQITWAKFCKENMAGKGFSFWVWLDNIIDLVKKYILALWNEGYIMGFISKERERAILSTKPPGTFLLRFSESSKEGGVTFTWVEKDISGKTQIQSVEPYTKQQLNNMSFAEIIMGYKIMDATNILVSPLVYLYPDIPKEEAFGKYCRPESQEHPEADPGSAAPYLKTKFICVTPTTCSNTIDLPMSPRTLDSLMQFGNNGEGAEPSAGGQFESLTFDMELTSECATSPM
Chain of Paired box protein Pax-6 (Homo sapiens) (P26367 whole entry, looked up): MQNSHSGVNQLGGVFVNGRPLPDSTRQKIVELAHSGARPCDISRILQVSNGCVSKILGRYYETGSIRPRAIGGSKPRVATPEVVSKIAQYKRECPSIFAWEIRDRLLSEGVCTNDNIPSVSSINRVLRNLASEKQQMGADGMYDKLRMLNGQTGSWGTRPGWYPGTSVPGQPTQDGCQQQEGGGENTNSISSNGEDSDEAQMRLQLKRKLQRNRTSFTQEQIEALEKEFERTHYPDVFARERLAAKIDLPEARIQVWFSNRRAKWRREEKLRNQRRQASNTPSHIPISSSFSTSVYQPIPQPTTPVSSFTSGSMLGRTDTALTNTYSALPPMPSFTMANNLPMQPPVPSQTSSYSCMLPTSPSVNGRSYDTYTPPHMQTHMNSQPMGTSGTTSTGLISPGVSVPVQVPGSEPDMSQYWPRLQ
Chain of Hypoxia-inducible factor 1-alpha (Homo sapiens) (Q16665 whole entry, looked up): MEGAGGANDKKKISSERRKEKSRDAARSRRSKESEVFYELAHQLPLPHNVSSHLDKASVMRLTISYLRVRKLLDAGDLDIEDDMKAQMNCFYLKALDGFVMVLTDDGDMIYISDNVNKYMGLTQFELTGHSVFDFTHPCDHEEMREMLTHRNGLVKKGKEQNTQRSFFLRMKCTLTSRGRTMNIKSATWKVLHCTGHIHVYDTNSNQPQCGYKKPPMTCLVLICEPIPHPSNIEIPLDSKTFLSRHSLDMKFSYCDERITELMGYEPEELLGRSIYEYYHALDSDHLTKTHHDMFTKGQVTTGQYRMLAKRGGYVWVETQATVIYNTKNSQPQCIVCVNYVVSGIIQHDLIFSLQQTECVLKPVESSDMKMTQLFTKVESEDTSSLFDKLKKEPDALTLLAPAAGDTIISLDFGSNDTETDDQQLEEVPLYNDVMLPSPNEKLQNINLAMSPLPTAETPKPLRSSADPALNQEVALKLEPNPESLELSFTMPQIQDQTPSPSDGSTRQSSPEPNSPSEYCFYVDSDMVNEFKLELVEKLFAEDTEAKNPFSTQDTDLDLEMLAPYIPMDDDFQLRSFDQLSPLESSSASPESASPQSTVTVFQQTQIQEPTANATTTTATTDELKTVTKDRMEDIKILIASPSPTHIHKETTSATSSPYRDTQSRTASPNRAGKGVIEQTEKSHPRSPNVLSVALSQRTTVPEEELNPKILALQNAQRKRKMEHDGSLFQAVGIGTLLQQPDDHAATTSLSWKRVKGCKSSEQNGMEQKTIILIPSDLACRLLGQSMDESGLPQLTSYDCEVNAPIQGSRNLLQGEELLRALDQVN

COP(=O)(OC)OC(Br)C(Cl)(Cl)Br (stereo not drawn)
not listed: [19] | [20]
inactive: all other assays above

CCOC(=O)CC(SP(=O)(OC)OC)C(=O)OCC (stereo not drawn)
active: [12] 34.8 µM | [13] 39.7 µM
not listed: [19] | [20]
inactive: all other assays above

C#CCC1=C(C)C(OC(=O)C2C(C=C(C)C)C2(C)C)CC1=O (stereo not drawn)
active: [3] 71.2 µM | [4] 90.5 µM | [6] 50 µM | [7] 50 µM | [8] 74.8 µM | [9] 72.2 µM | [10] 4.27 µM | [11] 72.1 µM | [12] 1.15 µM | [13] 13.2 µM | [14] 50 µM | [15] 31 µM | [18] 38.7 µM
inactive: [1] | [5] | [19] | [16] | [17]

CNc1cnn(-c2cccc(C(F)(F)F)c2)c(=O)c1Cl
active: [8] 10.4 µM | [12] 20.1 µM | [19] 27.6 µM
not listed: [20]
inactive: all other assays above

CSC1=N[C@@](C)(c2ccccc2)C(=O)N1Nc1ccccc1
active: [9] 50 µM | [10] 21.7 µM | [12] 7.44 µM | [13] 19.2 µM
not listed: [15] | [20]
inactive: all other assays above

CC1(C(=O)Nc2ccc(O)c(Cl)c2Cl)CCCCC1
active: [9] 50 µM | [10] 5.86 µM | [12] 2.91 µM | [13] 36.3 µM | [15] 23.1 µM
not listed: [2] | [19]
inactive: all other assays above

Nc1nc(N)nc(NC2CC2)n1
not listed: [10] | [13] | [20]
inactive: all other assays above

CCOP(=S)(OCC)SCCSCC
active: [2] 15.4 µM | [10] 30.5 µM | [12] 13.7 µM
not listed: [1] | [15] | [20]
inactive: all other assays above

CCOP(=S)(OCC)OC(Cl)C(Cl)(Cl)Cl (stereo not drawn)
active: [9] 32.9 µM | [12] 35.6 µM | [15] 38.5 µM
not listed: [1] | [19] | [20]
inactive: all other assays above

C#CC(C)(C)NC(=O)c1cc(Cl)cc(Cl)c1
active: [9] 50 µM | [10] 50 µM | [12] 7.44 µM | [15] 50 µM
not listed: [1] | [13] | [20]
inactive: all other assays above

C[N+]1(C)CCCCC1
not listed: [1] | [2]
inactive: all other assays above

CN(C)NC(=O)CCC(=O)O
not listed: [1] | [2] | [15] | [19]
inactive: all other assays above

COc1cc(OC)nc(Sc2cccc(Cl)c2C(=O)O)n1
not listed: [1] | [13] | [15] | [19] | [20]
inactive: all other assays above

CCNc1nc(Cl)nc(NC(C)(C)C#N)n1
active: [12] 29.2 µM
not listed: [1] | [8] | [19]
inactive: all other assays above
